From PubChem BioAssay (NCI) come the findings set out here.

Some test systems named below: SK-MEL-2 melanoma; EKVX NSCLC; SN12C renal; UO-31 renal; TK-10 renal; ACHN renal; CAKI-1 renal; A498 renal; CCRF-CEM leukemia; MOLT-4 leukemia.
Test in all cases: NCI-60 one-dose screen, 48 h (100 = growth as untreated, 0 = no growth, -100 = all killed)
Settings in all cases: 10 µM unless noted

About 83,000 compounds went through this panel and 20% of them were active in at least one assay; those are over-represented in the sample as a whole.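 Cell lines were cultured in 96-well plates, exposed to a single compound concentration, and assessed for percent growth 48 hours later.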 Values without a mark were called inactive. Activity calls are given as the source filed them. How the source made its calls: active means growth percent below 10; inactive means the rest.

Regarding `COc1ccc(-c2nc(/C=C3\SC(=NCc4ccccc4)NC3=O)c3ccccn23)cc1`, the growth was -31.6% (active) in the assay with SK-MEL-2 melanoma; 58% in the assay on EKVX NSCLC; -19.7% (active) with SN12C renal; -47.2% (active) in the assay on UO-31 renal; -52.4% (active) in the assay on TK-10 renal; -28.3% (active) with ACHN renal. The growth in the assay with CAKI-1 renal is 3.18% (active); in the assay with A498 renal it was -7.6% (active); in the assay with CCRF-CEM leukemia it was 16.2%; in the assay on MOLT-4 leukemia, 11.1%.
In the case of `Cc1ccccc1NC(=O)c1sc2nc(C)c(C(=O)/C=C/c3ccccc3)cc2c1N`, the growth with SK-MEL-2 melanoma is 34.8%; in the assay on EKVX NSCLC it was 59.6%; in the assay on SN12C renal it was 3.45% (active); in the assay on UO-31 renal it was 19.7%; with TK-10 renal, 11.7%; in the assay with ACHN renal, 33.3%. The growth in the assay with CAKI-1 renal is 25.5%; in the assay with A498 renal, 29.3%; in the assay with CCRF-CEM leukemia, 8.43% (active); in the assay on MOLT-4 leukemia, 17.4%.
On to `CC(C)CCNC(=O)Cn1cccc(NC(=O)OCc2ccccc2)c1=O`, for which the growth is 112% with SK-MEL-2 melanoma; 101% with EKVX NSCLC; 103% with SN12C renal; 76% in the assay on UO-31 renal; 130% in the assay with TK-10 renal; 103% in the assay with ACHN renal. In addition, the growth is 70.3% with CAKI-1 renal, 117% in the assay on A498 renal, 96.6% in the assay on CCRF-CEM leukemia and 106% in the assay on MOLT-4 leukemia.
Take `N#Cc1c(-c2ccc(Cl)cc2)nc(SCC(=O)NC2=NN=C(c3ccccc3)CS2)[nH]c1=O`: the growth in the assay on SK-MEL-2 melanoma was 82.9%; in the assay with EKVX NSCLC, 86.2%; in the assay with SN12C renal it was 97.4%; with UO-31 renal, 71.2%; in the assay with TK-10 renal, 119%; with ACHN renal, 88.9%. Moreover, the growth was 77% in the assay with CAKI-1 renal, 97.6% with A498 renal, 63.8% with CCRF-CEM leukemia and 90.4% in the assay on MOLT-4 leukemia.
For `COc1ccc(/C=C2\COc3ccc(O)cc3C2=O)c(OC)c1OC`, the growth in the assay with SK-MEL-2 melanoma was 102%; in the assay with EKVX NSCLC it was 93.9%; with SN12C renal, 66.3%; in the assay with UO-31 renal, 71.5%; in the assay with TK-10 renal, 109%; in the assay with ACHN renal, 80.1%. The growth was 68.2% with CAKI-1 renal, 113% in the assay with A498 renal, 8.08% (active) in the assay with CCRF-CEM leukemia and 73.2% in the assay on MOLT-4 leukemia.
Consider `CCOC(=O)c1c2c(n3ccc(C)cc13)C(=O)c1ccccc1C2=O`, for which the growth in the assay on SK-MEL-2 melanoma was 90.2%; with EKVX NSCLC, 91.2%; in the assay with SN12C renal, 95.8%; with UO-31 renal, 60.6%; in the assay on TK-10 renal, 103%; in the assay with ACHN renal, 96.4%. Also, the growth was 80.1% in the assay on CAKI-1 renal, 83.8% with A498 renal, 99.9% in the assay on CCRF-CEM leukemia and 89.9% in the assay with MOLT-4 leukemia.
As to `CC1(C)CC[C@]2(c3nnc(-c4ccncc4)o3)CC[C@H]3C(=CC[C@H]4[C@@]3(C)CC[C@H]3C(C)(C)C(=O)CC[C@]43C)[C@@H]2C1`, the growth in the assay with SK-MEL-2 melanoma is 97%; in the assay on EKVX NSCLC, 80.1%; in the assay with SN12C renal, 75.2%; in the assay on UO-31 renal it was 51%; with TK-10 renal it was 97.5%; in the assay with ACHN renal, 71.3%. Besides, the growth in the assay with CAKI-1 renal is 58.1%; with A498 renal, 31.6%; with CCRF-CEM leukemia it was 52.5%; with MOLT-4 leukemia, 38.7%.
As for `CCCCC(=O)c1ccco1`, the growth with SK-MEL-2 melanoma is 98.6%; with EKVX NSCLC, 98.7%; with SN12C renal, 87.9%; in the assay with UO-31 renal, 79.1%; in the assay with TK-10 renal it was 96%; in the assay on ACHN renal, 96.7%. Moreover, the growth was 90.2% in the assay with CAKI-1 renal, 74.6% in the assay with A498 renal, 92.3% in the assay with CCRF-CEM leukemia and 102% in the assay with MOLT-4 leukemia.
For the compound `CC(=O)OCc1nc(C#N)c(N(C)C)o1`, the growth in the assay with SK-MEL-2 melanoma is 88.8%; in the assay with EKVX NSCLC, 90.6%; in the assay with SN12C renal, 97.7%; with UO-31 renal, 89.9%; with TK-10 renal, 84.1%; in the assay on ACHN renal, 98%. Moreover, the growth with CAKI-1 renal was 92.7%; in the assay with A498 renal, 84.7%; in the assay on CCRF-CEM leukemia it was 88.2%; in the assay with MOLT-4 leukemia it was 97.1%.
Regarding `O=C(O)[C@@H]1c2ccccc2-c2ccccc2[C@H]1C(=O)O`, the growth is 123% in the assay with SK-MEL-2 melanoma; 100% with EKVX NSCLC; 99.6% in the assay with SN12C renal; 66.3% with UO-31 renal; 105% with TK-10 renal; 98.7% in the assay with ACHN renal. Besides, the growth is 96.5% with CAKI-1 renal, 96.6% in the assay on A498 renal, 87.1% in the assay on CCRF-CEM leukemia and 107% in the assay on MOLT-4 leukemia.
For `Cc1cc2c(O)c(-c3cccc(Cl)c3)c3sc(=O)oc3c2cc1C`, the growth in the assay on SK-MEL-2 melanoma was 37.8%; in the assay with EKVX NSCLC it was 93.9%; with SN12C renal it was 36.7%; with UO-31 renal, 54.2%; in the assay with TK-10 renal, 122%; with ACHN renal, 44.5%. In addition, the growth in the assay on CAKI-1 renal was 40.5%; in the assay with A498 renal, 9.01% (active); in the assay on CCRF-CEM leukemia, 44.8%; with MOLT-4 leukemia, 45.8%.
With `O=C(NCCCCNC(=O)OCc1ccc2c(Cl)cc(Cl)c(O)c2n1)OCc1ccc2c(Cl)cc(Cl)c(O)c2n1`, the growth in the assay on SK-MEL-2 melanoma was 29.6%; in the assay on EKVX NSCLC, 91.3%; with SN12C renal, 28.1%; in the assay with UO-31 renal it was 37.2%; in the assay with TK-10 renal it was 61.3%; in the assay on ACHN renal it was 26.2%. Also, the growth with CAKI-1 renal was 13.1%; with A498 renal it was -1.85% (active); in the assay on CCRF-CEM leukemia, 18.3%; with MOLT-4 leukemia, 22.6%.
For the compound `COc1cc(C(=O)n2nc(N3CCN(C)CC3)c3cc(N)ccc32)cc(OC)c1OC`, the growth is 70.9% in the assay on SK-MEL-2 melanoma; 34.1% in the assay with EKVX NSCLC; 39.6% in the assay on SN12C renal; 26.4% with UO-31 renal; 59.1% in the assay with TK-10 renal; 36.8% with ACHN renal. Moreover, the growth with CAKI-1 renal is 57.3%; in the assay on A498 renal, -3.79% (active); in the assay on CCRF-CEM leukemia, 20.2%; in the assay on MOLT-4 leukemia it was 17.3%.
Turning to `Oc1c(Cl)cc(Cl)c2ccc(Cn3cc(-c4cc(C(F)(F)F)cc(C(F)(F)F)c4)nn3)nc12`, the growth in the assay on SK-MEL-2 melanoma was 89.9%; with EKVX NSCLC it was 80.9%; in the assay with SN12C renal, 65.4%; with UO-31 renal, 57%; in the assay on TK-10 renal, 96.7%; with ACHN renal, 11.4%. In addition, the growth with CAKI-1 renal is 13.8%; with A498 renal it was 103%; with CCRF-CEM leukemia, 4.83% (active); with MOLT-4 leukemia, 2.95% (active).
As to `COc1cc2c(c(OC)c1OC)C(=O)CC(c1cccc(NC(=O)c3ccc(Br)cc3)c1)O2` (stereo not given), the growth was 8.79% (active) in the assay on SK-MEL-2 melanoma; 74.3% in the assay on EKVX NSCLC; 61.5% in the assay with SN12C renal; 34.9% with UO-31 renal; 61.7% in the assay with TK-10 renal; 52.4% in the assay on ACHN renal. The growth was 46.2% with CAKI-1 renal, 36.2% with A498 renal, 2.95% (active) in the assay on CCRF-CEM leukemia and -11.5% (active) with MOLT-4 leukemia.
